Screen size: about 140,000 compounds; about 2,100 (1.5%) were called active.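 Rule for the calls: active = viability at or under a set limit, the compound median less 4 SD (cut at about 6% in these data); inactive = the rest.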 The sample as a whole holds a higher share of actives than the screen did.
assay: primary screen for growth suppressors in beta-catenin knockout HCT116 cells (colon tumor, human) (AID 818); settings: CellTiter-Glo, 60 h, at 10 µM, hits give low values;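 note: 0% = Hyamine 1622 control at 20 µM and 100% = untreated cell control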

| Structure (SMILES) | viability |
| --- | --- |
| N=c1n(CCc2ccccc2)c2ccccc2n1Cc1ccccc1F | 3.71% (active) |
| CNC(=O)/C(C#N)=C/c1c(F)cccc1Cl | 74.3% (inactive) |
| COc1ccc(NC(=S)N2CCCC(CO)C2)c(OC)c1 (stereo unspecified) | 100% (inactive) |
| Cc1ccc(-c2nc(-c3cccnc3)sc2CC(=O)Nc2ccc(C)c(Cl)c2)cc1 | 58.3% (inactive) |
| CC1CCN(c2ccc(C(=O)NCc3ccc4c(c3)OCO4)cc2[N+](=O)[O-])CC1 | 94.5% (inactive) |
| O=C(Cn1nnc(-c2ccccc2)n1)N/N=C/c1ccc(-c2ccc(Cl)cc2)o1 | 80.7% (inactive) |
| CC(C)n1c(C(O)c2ccccc2)nc2ccccc21 (stereo unspecified) | 110% (inactive) |
| CCC(C)C(=O)Nc1cc([N+](=O)[O-])ccc1Cl (stereo unspecified) | 96.4% (inactive) |
| Cc1cc(Nc2ccccc2)n(C(=O)c2ccc(N)cc2)n1 | 85.7% (inactive) |
| CN(C)c1ccc(/C=N/NC(=O)c2ccc(Cn3cc(Br)cn3)o2)cc1 | 103% (inactive) |
| Cc1ccc2c(c1)C(c1ccccc1)N(C(=O)c1ccc(S(=O)(=O)N3CCOCC3)cc1)CC(=O)N2 (stereo unspecified) | 94.9% (inactive) |
| CN(C)C(=O)c1ccc2c(c1)C1C3CCC(C3)C1C(c1ccccc1)N2 (stereo unspecified) | 83.3% (inactive) |
| Cc1ccc(-c2nnc(-c3ccc(NC(=O)c4cccs4)cc3)o2)cc1 | 2.05% (active) |
| Cn1cc([N+](=O)[O-])c(C(=O)Nc2cnn(Cc3ccc(F)cc3)c2)n1 | 8.14% (inactive) |
| COc1ccc(CC(=O)Nc2ccc(-c3nnc(-c4ccc(C)cc4)o3)cc2)cc1 | 5.04% (active) |
| CCCCn1c(O)c(N=NC(=O)Cn2c(C(F)(F)F)nc3ccccc32)c2ccccc21 | 93.1% (inactive) |
| NNc1nc2c(Cl)cccc2s1 | 83.6% (inactive) |
| COc1ccc(Cl)cc1-n1c(C)cc(C(=O)OCC(=O)N2CC(=O)Nc3ccccc32)c1C | 69.3% (inactive) |
| Cc1ccc(NC(=O)c2oc(=O)c3ccccc3c2-c2ccccc2)c(C)c1 | 38.7% (inactive) |
| C/C(=N/NC(=O)CSc1ccccn1)c1ccc([N+](=O)[O-])cc1 | 94.1% (inactive) |
| CC(Nc1nc(N2CCCC2)nc2ccccc12)c1ccccc1 (stereo unspecified) | 1.19% (active) |
| CCOC(=O)NN1C(=O)c2ccccc2NC1c1cccc(O)c1 (stereo unspecified) | 106% (inactive) |
| CC1=CC(C)(C)Nc2ccc(OC(=O)C(Cc3ccccc3)N3C(=O)C4CCCCC4C3=O)cc21 (stereo unspecified) | 44.7% (inactive) |
| COCCCNC(=S)NC(=O)c1ccc([N+](=O)[O-])cc1 | 95.7% (inactive) |

| Structure (SMILES) | viability |
| --- | --- |
| Brc1ccc(-c2csc(N/N=C/c3ccc4c(c3)OCO4)n2)cc1 | 84.8% (inactive) |
| O=C(Nc1cc(N2CCOCC2)ncn1)NC1(C(F)(F)F)Oc2ccc(Cl)cc2O1 (stereo unspecified) | 76.8% (inactive) |
| CC(C)[C@H](NC(=O)c1ccc(F)cc1)C(=O)OCC(=O)NC(=O)c1cccn1C | 93.5% (inactive) |
| O=C1/C(=C\c2ccccc2Cl)SC(=S)N1CCC(=O)N1CCCc2ccccc21 | 4.79% (active) |
| O=C(c1cccc(C(=O)N2CCN(c3ccc(F)cc3)CC2)c1)N1CCN(c2ccc(F)cc2)CC1 | 47.4% (inactive) |
| O=C(Nc1cccc2ccccc12)c1onc2c1CCCC2 | 1.26% (active) |
| COc1ccc(C(=O)OCC(=O)NC(=O)CCSc2ccccc2)cc1 | 97.4% (inactive) |
| Cc1cc(-c2n[nH]c(=S)n2/N=C/C(Br)=C/c2ccccc2)n[nH]1 | 2.95% (active) |
| COc1ccc(C/C(C)=N/NC(=O)c2ccncc2)cc1 | 91.1% (inactive) |
| Oc1c(CN2CCN(c3ccc(F)cc3)CC2)cc(Cl)c2cccnc12 | 3.91% (active) |
| O=C(CN1CCN(c2ccc(O)cc2)CC1)NC1CCCc2ccccc21 (stereo unspecified) | 74% (inactive) |
| CSCC[C@H](NC(=O)OC(C)(C)C)C(=O)N/N=C/c1cc2ccc(C)cc2nc1Cl | 1.02% (active) |
| COc1ccc(/C(C)=N/NC(=O)CCC(=O)Nc2ccc(Cl)cc2Cl)c(OC)c1 | 91.2% (inactive) |
| O=C(COC(=O)Cc1ccc(Br)cc1)Nc1c(F)c(F)c(F)c(F)c1F | 94.5% (inactive) |
| CCOc1ccccc1C1CC(c2cccc(NS(C)(=O)=O)c2)=NN1C(=O)c1ccccc1 (stereo unspecified) | 79.6% (inactive) |
| Cc1nc(Cl)c2oc3ccccc3c2n1 | 2.84% (active) |
| Cc1cc(C)c2c(n1)sc1c(=O)n(-c3ccccc3)c(=O)[nH]c12 | 95.9% (inactive) |
| O=C(CN1C(=O)C2C3CCC(C3)C2C1=O)Oc1ccc2ccccc2c1 (stereo unspecified) | 85.5% (inactive) |
| COc1cccc(/C=N\NC(=O)C2=NNC(=O)C2C)c1O (stereo unspecified) | 45.9% (inactive) |
| Cc1ccc(NC(=O)COC(=O)CCc2nc3ccccc3n2-c2ccccc2)c(C)c1 | 79.9% (inactive) |
| COC(=O)c1ccc(C(=O)OC)c(NC(=S)N2CCN(c3cc(Cl)ccc3C)CC2)c1 | 92.1% (inactive) |
| O=C(O)c1ccccc1-c1ccccc1C(=O)Nc1cccc2ccccc12 | 90.2% (inactive) |
| C/C(O)=C\c1nc(=O)c2c(C)cc(C)nc2n1-c1ccccc1 | 2.41% (active) |
| CCOc1ccc(NC(=O)CN2CCN(CC(=O)Nc3ccc(OC)cc3)CC2)cc1 | 85.4% (inactive) |

| Structure (SMILES) | viability |
| --- | --- |
| Cc1cccc(N2CCN(C(=O)c3ccccc3NC(=O)C3CCCCC3C(=O)O)CC2)c1 (stereo unspecified) | 93.7% (inactive) |
| Cc1csc(NC(=S)Nc2cccc(Cl)c2)n1 | 26.5% (inactive) |
| Cc1ccc(-c2csc(NC(=O)c3cccs3)n2)cc1 | 95.5% (inactive) |
| CCC1C(=O)c2ccccc2N(C)C1=O (stereo unspecified) | 88.1% (inactive) |
| CCCn1nc(NS(=O)(=O)c2ccccc2)c2cc3cc(C)ccc3nc21 | 91.5% (inactive) |
| CCC(C)N1C(=O)S/C(=C/c2ccc(Sc3nc4ccccc4[nH]3)o2)C1=O (stereo unspecified) | 4.08% (active) |
| CC(C)(C)NC(=O)C(=O)NCc1ccncc1 | 98.5% (inactive) |
| CC1=CC(C)(C)Nc2ccc(OC(=O)CN3C(=O)C4CCCCC4C3=O)cc21 (stereo unspecified) | 0.52% (active) |
| Cc1cc(C)cc(OCC(=O)Nc2nc3ccc([N+](=O)[O-])cc3s2)c1 | 109% (inactive) |
| COC(=O)[C@@H]1CC[C@H](C)[C@@H](c2ccc(C)cc2)N1C(=O)c1ccc(/C=N/O[C@H](C)c2cn([C@@H]3COC[C@H]3O)nn2)cc1 | 86.4% (inactive) |
| C=CCc1cccc2cc(C(=O)OCC)c(=O)oc12 | 97.7% (inactive) |
| O=C(CC(O)(C(F)(F)F)C(F)(F)F)Nc1ccc(Cl)c(Cl)c1 | 2.26% (active) |
| CC(C)(C)c1nnc(N/N=C/c2ccc(O)cc2)n(N)c1=O | 90.8% (inactive) |
| CSCCC(NC(=O)COc1ccccc1)C(=O)Nc1ccc(C)cc1 (stereo unspecified) | 99.2% (inactive) |
| N#CCSc1nc2ccccc2c(=O)n1-c1ccccc1 | 101% (inactive) |
| COc1ccc(C2=NN(C(=O)c3cccnc3)C(c3ccccc3)C2)cc1 (stereo unspecified) | 100% (inactive) |
| Cc1ccc(SCCC(=O)NC(C(C)C)C(C)C)cc1 | 89.2% (inactive) |
| COC(=O)Cn1c(=NC(=O)c2cc(OC)c(OC)c(OC)c2)sc2cc(OC)ccc21 | 81.5% (inactive) |
| O=C(NCc1ccc2c(c1)OCO2)c1ccc2c(c1)C(=O)N(CC1CCCO1)C2=O (stereo unspecified) | 1.74% (active) |
| COC(=O)Cc1ccc(NC(=S)NCc2ccc(Cl)cc2)cc1 | 84.8% (inactive) |
| Cc1cccc(-n2c(C)cc(/C=N\NC(=O)c3cccs3)c2C)c1 | 60.6% (inactive) |
| Oc1c(Cl)cc(Cl)c(Cl)c1Cc1c(O)c(Cl)cc(Cl)c1Cl | 4.83% (active) |
| CN=C1S/C(=C\c2ccc(Sc3ccc(Cl)cc3)o2)C(=O)N1C | 96.9% (inactive) |
| CCCNC(=O)OC[C@H]1O[C@H](CCO/N=C/[C@@H](NS(=O)(=O)c2ccc(C)cc2)[C@H](C)/C=C/CC(=O)OC)C=C[C@@H]1Oc1ccc(OC)cc1 | 0.62% (active) |

| Structure (SMILES) | viability |
| --- | --- |
| CCCCc1nc(NCc2ccccc2)c(C#N)c2c1CCCC2 | 81% (inactive) |
| COc1ccc(-c2cc(C(F)(F)F)nc(SCC(=O)Nc3ccc4c(c3)OCO4)n2)cc1OC | 91.6% (inactive) |
| CC(=O)N1CC(C)c2scc(C)[n+]2-c2ccccc21 (stereo unspecified) | 91.2% (inactive) |
| Cc1ccnc(NS(=O)(=O)c2ccc(NC(=O)c3ccc(S(=O)(=O)N4CCOCC4)cc3)cc2)n1 | 97% (inactive) |
| O=C(/C=C/c1cccs1)NCc1cccnc1 | 91.2% (inactive) |
| CCN1CCN(C(c2cccnc2)c2cc(Cl)c3cccnc3c2O)CC1 (stereo unspecified) | 45.3% (inactive) |
| Fc1ccc2[nH]c3c(N4CCSCC4)ncnc3c2c1 | 5.04% (active) |
| Cc1ccc(S(=O)(=O)c2ccc(Cl)cc2)cc1S(=O)(=O)NC(C(=O)O)C(C)C (stereo unspecified) | 97.6% (inactive) |
| CCOc1cc(N2CCOCC2)c(OCC)cc1NC(=O)COc1cccc2cccnc12 | 4.29% (active) |
| COC(=O)c1cc(NC(=O)Cc2ccccc2[N+](=O)[O-])ccc1Cl | 80.7% (inactive) |
| O=C(Nc1cc(C(F)(F)F)ccc1Cl)C(=O)N1CCCCC1 | 99.1% (inactive) |
| CCn1c(/C=C/c2ccc([N+](=O)[O-])o2)nc2ccccc2c1=O | 2.56% (active) |
| Cc1cc(C)c(C#N)c(SCC(=O)NN2CC(=O)N(c3ccccc3F)CC2=O)n1 | 99.8% (inactive) |
| N=C(N)SCc1cccc2ccccc12 | 79.3% (inactive) |
| O=C(Cc1ccc(Cl)c(Cl)c1)Nc1ccc(SC(F)F)cc1 | 35.8% (inactive) |
| O=C(NCCCO)/C(=C\C=C\c1ccccc1)NC(=O)c1ccccc1Cl | 94% (inactive) |
| O=C(Nc1ccc2c(c1)OCCO2)c1ccncc1 | 100% (inactive) |
| COc1ccccc1N1CCN(Cc2nnnn2CCc2ccccc2)CC1 | 82.5% (inactive) |
| Cc1ccc(/C=N\n2c(-c3ccccc3)n[nH]c2=S)s1 | 94.7% (inactive) |
| CCCCC(=O)NCc1ccc(F)cc1 | 93.4% (inactive) |
| O=C1OC(c2ccc(Cl)cc2)=N/C1=C\c1cccnc1 | 95.6% (inactive) |
| O=C1CCCC2=C1C(c1ccccc1)n1c(s/c(=C/c3cccc(F)c3)c1=O)=N2 (stereo unspecified) | 83.9% (inactive) |
| CN1CCN(C(=O)/C(=C\c2cccs2)NC(=O)c2cccs2)CC1 | 90.3% (inactive) |
| S=C1SCN(CCN2CCOCC2)CN1Cc1ccccc1 | 20.5% (inactive) |
